From PubChem BioAssay
TDP1 cell CPT – DT40-hTDP1 cell growth loss with CPT. chicken DT40 Tdp1-/-;hTDP1 cells + 20 nM CPT, ATP luminescence, 48 h. Potency, µM (series often up to 46.2 µM), without a hit: top-dose activity change, negative = growth inhibition, most hits filed as inhibitors. AID 686979. 420,000 tested, 12% active; further: potency means the concentration at half of the fitted maximal effect; nearly all actives have a fitted effect of over 55% in size
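Cell growth measured by CellTiter-Glo luminescence after a minimum 48 h, 37 C compound exposure with 20 nM CPT in Tdp1-knockout DT40 cells stably expressing hTDP1, seeded 400/well; qHTS titration format.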
IL1B secr inh – blocks inflammasome-driven IL-1 beta release; THP-1 LPS/ATP IL-1B secretion, AlphaLISA, 16 h; active compounds read low; activity change, % at 57.5 µM; 360,000 tested, 4.7% active; in the data active means activity change below about -50%; inconclusive means mostly about -30% to -49%
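THP-1 cells pretreated 1 hr with compounds (up to 57.5 uM final), then stimulated with LPS (250 ng/mL final) plus ATP (1.25 mM final); secreted IL-1B measured by AlphaLISA after 16 hr, decreased signal indicating inhibition.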
uPA surface inh – cell surface uPA generation inhibition. cell surface uPA generation assay, qHTS. Potency, µM (series often up to 38.3 µM), without a hit: at the top dose activity change, negative = inhibition, most hits filed as inhibitors. 330,000 tested, 0.31% active. AID 540303; active means well fitted inhibition curve with a large enough effect; inconclusive means small, poorly fitted or top-dose-only effect; inactive means no such curve, though single readings can be large or run the other way; tested in mouse RAW 264.7 cells; further: potency means the concentration at half of the fitted maximal effect; nearly all actives have a fitted effect of over 55% in size
HT1080 IDH1KD tx – toxicity to HT-1080 IDH1 knockdown cells (counter line). HT-1080 IDH1 knockdown viability, ATP luminescence, 48 h. Potency, µM (top dose mostly 46.1 µM), inactives show top-dose activity, negative = toxicity, hits mostly cytotoxic. 360,000 tested, 2% active. AID 686971;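 further: potency means the concentration at half of the fitted maximal effect; 0% = DMSO wells and -100% = cell-free medium wells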
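Assay cells: HT-1080 with IDH1 knockdown, 750 per well, RPMI/5% FBS. Exposure: 48 h at 37 °C following 2 h pre-incubation. Read: CellTiter-Glo luminescence; fitted concentration-response, curve class assigned.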
DT40 TDP1 no CPT – qHTS for Inhibitors of human tyrosyl-DNA phosphodiesterase 1 (TDP1): qHTS in cells in absence of CPT. 420,000 tested, 15% active. Potency, µM (top dose mostly 46.2 µM), inactives show top-dose activity change, negative = growth inhibition, actives largely listed as inhibitors. DT40 Tdp1-/- hTDP1 cells, no CPT, ATP luminescence, 48 h; further: potency means the concentration at half of the fitted maximal effect; nearly all actives have a fitted effect of over 55% in size
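Compound effects on proliferation are scored in DT40 Tdp1-/-;hTDP1 cells in the absence of CPT. ATP levels (CellTiter-Glo luminescence) are recorded after a ≥48 hr, 37 °C incubation.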
HT1080NT lethal – kills 2HG-producing HT-1080-NT fibrosarcoma cells. HT-1080-NT fibrosarcoma viability, CellTiter-Glo ATP luminescence, 48 h. Potency, µM (series often up to 46.1 µM), for the others: at the top dose activity, negative = less viability, usual class: cytotoxic. 360,000 tested, 1.6% active;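 further: NT is the 2HG producing partner of a matched IDH1 knockdown line; potency means the concentration at half of the fitted maximal effect; 0% = DMSO-treated cells and -100% = media-only wells without cells; nearly all actives have a fitted effect of over 55% in size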
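Compounds were tested in concentration-response format on HT-1080-NT cells for 48 hours at 37 degrees C. Cell viability came from CellTiter-Glo luminescence; curves were classified by r2, response magnitude and activity.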
* = called active by the depositor; ? = inconclusive; . = no result shown; [ ] = another dose, or the depositor's remark. Hits are enriched below; roughly 19% of the tested compounds scored in any of these assays. Unless noted, the call rests on the fitted dose curve; in most records, active means well fitted curve in the direction sought with a large enough effect; inconclusive means small, poorly fitted or top-dose-only effect, or another doubt; inactive means no such curve, though single readings can be large; an effect the other way counts as inactive or inconclusive. Unless noted, on the % scale 0 is the no-effect control and ±100 the full control effect.

SMILES | TDP1 cell CPT | IL1B secr inh | uPA surface inh | HT1080 IDH1KD tx | DT40 TDP1 no CPT | HT1080NT lethal
COc1ccc(C2Nc3ccc(NC(C)=O)cc3C(=O)N2Cc2cccc(Cl)c2)cc1COc1ccc(NC(C)=O)cc1 (configuration not stated) | 12.6µM* | . | . | 3.0% | 10µM* | -0.5%
CC(=O)c1sc(NC(=O)C(C)C)nc1C | -0.4% | -30.0 | -2.9% | 10.8% | -20.7% | 7.2%
CN(C)S(=O)(=O)c1ccc(C(=O)Nc2ccc(F)cc2F)cc1 | 12.0% | -18.1 | -11.2% | -1.4% | -16.7% | -0.9%
O=C(Nc1cccc([N+](=O)[O-])c1)C1C2CC/C=C\CCC21 (configuration not stated) | -27.9% | -4.9 | -0.1% | -11.4% | 18.4µM* | -0.6%
O=C(O)CCCC[C@@H]1SC[C@H]2NC(=O)N[C@@H]12 | 5.7% | . | . | . | -11.5% | .
Cc1ccc(CNC(=O)c2sc3nc[nH]c(=O)c3c2C)cc1 | -10.6% | . | . | . | -19.7% | .
CCc1ccccc1Nc1nc(N)nc(COC(=O)CCC(=O)c2ccc(F)cc2)n1 | -9.6% | 14.1 | 1.2% | -12.7% | -11.5% | -10.2%
O=C(CCCCCn1c(=S)[nH]c2ccc(N3CCOCC3)cc2c1=O)NC1CCN(Cc2ccccc2)CC1 | 16.4µM* | -19.2 | -0.6% | ? | 23.1µM* | ?
CCc1ccccc1NC(=O)CN(c1ccc(OC)cc1OC)S(=O)(=O)c1ccccc1 | 20.6µM* | -9.0 | -19.1% | -14.4% | ? | -0.2%
COC(=O)c1ccc(NC(=O)c2ccc(NS(=O)(=O)c3cccc4cccnc34)cc2)cc1 | -22.5% | 2.3 | -4.1% | -20.0% | -24.3% | -26.5%
Cc1cccc(N2CCN(C3(c4ccccc4)C(=O)c4ccccc4C3=O)CC2C)c1 (configuration not stated) | -28.8% | . | . | . | ? | .
NN(Cc1ccccc1)C(=S)Nc1ccc(Cl)c(Cl)c1 | -14.0% | -55.8* | 2.0% | -12.5% | -0.3% | -9.8%
CCCS(=O)(=O)N1CCCC(C(=O)N2CCCCC2)C1 (configuration not stated) | 10.2% | 16.7 | 3.3% | -0.2% | 8.2% | 13.7%
CN=c1scc(-c2ccc([N+](=O)[O-])cc2)n1/N=C/c1ccco1 | 11.3% | -9.6 | -2.7% | ? | -10.5% | 17.2%
COc1ccc(NC(=O)CN(C)Cc2cccs2)cc1Cl | ? | ? | 0.6% | 2.1% | ? | -2.2%
CCCNC(=O)c1ccccc1NC(=O)c1ccccc1N(C)S(=O)(=O)c1ccc(C)cc1 | ? | -16.1 | -12.8% | ? | 18.4µM* | ?
Cc1ccc(Nc2nc3ccccc3s2)c(C)c1 | ? | -61.6* | -6.7% | -22.3% | ? | -10.2%
Cc1cccc(NC(=S)NCCc2ccccc2)n1 | ? | 16.0 | 0.2% | -11.3% | 16.4µM* | -10.3%
COc1cccc(N2CCN(C(=O)c3c(C)oc4ncnc(N5CCCCC5)c34)CC2)c1 | ? | . | . | . | 18.4µM* | .
COC(=O)[C@]12CCCCC=C1N(Cc1ccccc1)C(=O)[C@H](CC(=O)NCc1cccc3ccccc13)C2 | ? | -9.6 | . | ? | 18.4µM* | ?
Nc1ccc(C(=O)OCC(=O)NC2CC2)cc1[N+](=O)[O-] | -8.6% | 10.4 | 7.7% | 0.7% | 3.6% | ?
O=[N+]([O-])c1cccc(-c2ccc(CN3CCCCC3)o2)c1 | 5.8% | -12.5 | -0.8% | -16.3% | -23.2% | -20.4%
C/C=C1\COC(C(=O)NCc2ccccc2)(C(F)(F)F)C=C1C=C1CCCCC1 (configuration not stated) | ? | -3.2 | 0.5% | -21.1% | ? | -3.0%
Cc1ccc(-c2nnc(C3CCN(S(=O)(=O)c4ccc(C)c(C)c4)CC3)o2)cc1 | ? | . | . | . | 25.9µM* | .
CC(C)C[C@H](NC(=O)c1nc[nH]c1C(=O)NC(c1ccccc1)c1ccccc1)C(=O)OCc1ccccc1 | ? | -8.2 | -9.4% | -28.5% | ? | -23.9%
SMILES | TDP1 cell CPT | IL1B secr inh | uPA surface inh | HT1080 IDH1KD tx | DT40 TDP1 no CPT | HT1080NT lethal
COc1ccc(OC)c(NS(=O)(=O)c2cc3c4c(c2)CCN4C(=O)CC3)c1 | -17.7% | 6.8 | 2.3% | -2.6% | -13.7% | -13.0%
CCOC(=O)c1ccc(NS(=O)(=O)c2c(N)n(C)c(=O)n(C)c2=O)cc1 | 16.4µM* | 20.1 | -8.7% | -1.9% | ? | -1.6%
COC(=O)CSCc1nc(-c2ccc(C(=O)OC)cc2)oc1C | -10.0% | . | . | . | 0.1% | .
C[C@@](N)(C(=O)O)c1ccc(P(=O)(O)O)cc1 | 11.2% | . | . | . | -7.8% | .
CCCC(NC(=S)NCC1CCCO1)C12CC3CC(CC(C3)C1)C2 (configuration not stated) | ? | 34.3 | -10.7% | ? | ? | -14.3%
COc1cc(N(C)C)c(OC)cc1C=O | 15.8µM* | . | . | . | 11.2µM* | .
CCC(c1nnnn1Cc1ccccc1)N(Cc1ccco1)Cc1cc2cc(OC)ccc2[nH]c1=O (configuration not stated) | 16.4µM* | -54.0* | -0.6% | ? | 20.6µM* | ?
CN(C)CC/C=C1\c2cc(F)ccc2CSc2ccccc21 | ? | -56.9* | ? | -17.4% | ? | -18.2%
O=C(NC1CCN(Cc2ccccc2)CC1)c1cc(S(=O)(=O)Nc2ccc(F)cc2)ccc1Cl | 23.1µM* | -68.5* | 3.2% | 9.4% | 14.6µM* | -0.2%
CC(C)NC(=O)C1(C)CSCC(=O)N1Cc1ccco1 (configuration not stated) | 26.4% | 25.2 | . | -11.1% | 11.1% | 5.2%
CC(=O)Oc1ccc(C(=O)Nc2cc(NC(=O)c3ccc(OC(C)=O)cc3)cc(C(=O)NC(C)(C)C)c2)cc1 | 20.6µM* | -63.7* | -1.2% | -26.0% | 25.9µM* | -24.4%
CC1(C)CN(Cc2ccccc2)C(=O)[C@H]1CC(=O)Nc1ccc(Br)cc1 | ? | -16.0 | . | 9.6% | 13µM* | 1.1%
CCCCCCN1CCN(C2CN(Cc3cn(Cc4cccc(Cl)c4)nn3)S(=O)(=O)C2)CC1 (configuration not stated) | 18.4µM* | ? | . | -38.3% | ? | ?
Cc1cc(C)cc(NC(=O)CCN2CCCC2)c1 | -17.6% | -18.1 | 10.9% | 0.6% | -21.2% | -12.5%
CC(=O)C1=C(O)C(=O)N(Cc2ccccc2)C1c1cccs1 (configuration not stated) | -0.3% | 15.9 | -0.7% | -16.8% | -14.2% | 3.5%
O=C(NN=Cc1ccccc1O)c1cccc([N+](=O)[O-])c1 | 0.82µM* | 160.0 | -14.3% | 1.16µM* | 0.164µM* | 0.291µM*
COc1ccc(/C=C/C(=O)NC(C)(C)C)cc1S(=O)(=O)N1CCOCC1 | -13.2% | 13.5 | -1.1% | -2.3% | -6.9% | 1.2%
